Data on six compounds can be found in PubChem BioAssay (EPA / NIEHS).

Experiment [1] addresses bovine Gamma-Aminobutyric Acid Type A Receptor BDZ, alpha 5 site (GABARa5), GABRA5 (gene 523515) (UniProt Q08E50). Kind of experiment: NVS_LGIC_bGABARa5: NovaScreen (NVS) Ligand-Gated Ion Channel Assay for bovine Gamma-Aminobutyric Acid Type A Receptor BDZ, alpha 5 site (GABARa5) (AID 2283323). The method in brief: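 Radioligand competitive displacement binding on bovine hippocampal membranes, read 1 hr after dosing by filter-based scintillation counting. Primary screen at 25 uM in duplicate; actives (e.g. ≥30% inhibition) then run in concentration-response up to 50 uM.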

Experiment [2] deals with human Serotonin, 5-Hydroxytryptamine Receptor 3 (5HT3), HTR3A (gene 3359) (UniProt P46098). In words: NVS_LGIC_h5HT3: NovaScreen (NVS) Ligand-Gated Ion Channel Assay for human Serotonin, 5-Hydroxytryptamine Receptor 3 (5HT3) (AID 2283325). The method in brief:
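Radioligand displacement binding to human 5-HT3 from HEK293 membranes, read by filter-based scintillation counting after 1 h. Screen at 25 uM in duplicate; chemicals passing threshold were retested in concentration-response up to 50 uM.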

For experiment [3], the target named is rat Gamma-Aminobutyric Acid Type A Receptor, Non-Selective (GABAR-NonSelective), Gabra1 (gene 29705) (UniProt P62813). Kind of experiment: NVS_LGIC_rGABAR_NonSelective: NovaScreen (NVS) Ligand-Gated Ion Channel Assay for rat Gamma-Aminobutyric Acid Type A Receptor, Non-Selective (GABAR-NonSelective) (AID 2283326). A digest of the protocol:
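Radioligand displacement on rat whole-brain extract, 1 h, filter scintillation readout; signal loss fitted versus DMSO. Primary screen in duplicate at 25 uM; hits (e.g. ≥30% inhibition) retested in concentration-response up to 50 uM.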

Experiment [4] has as its target rat Glutamate, NMDA Agonist Site (GluNMDA), Grin1 (gene 24408) (UniProt P35439). Kind of experiment: NVS_LGIC_rGluNMDA_Agonist: NovaScreen (NVS) Ligand-Gated Ion Channel Assay for rat Glutamate, NMDA Agonist Site (GluNMDA) (AID 2283327). The method, then: NVS_LGIC_rGluNMDA_Agonist is a biochemical, single-readout assay that uses extracted gene-proteins from Rat forebrain membranes in a tissue-based cell-free assay. Measurements were taken 1 hour after chemical dosing in a 48-well plate.NVS_LGIC_rGluNMDA_Agonist is one of one assay component(s) measured or calculated from the NVS_LGIC_rGluNMDA_Agonist assay. It is designed to make measurements of radioligand binding, a form of binding reporter, as detected with scintillation counting signals by Filter-based radiodetection technology.Data from the assay component NVS_LGIC_rGluNMDA_Agonist was analyzed into 1 assay endpoint. This assay endpoint, NVS_LGIC_rGluNMDA_Agonist, was analyzed in the positive analysis fitting direction relative to DMSO as the negative control and baseline of activity. Using a type of binding reporter, gain-of-signal activity can be used to understand changes in the binding as they relate to the gene Grin1. Furthermore, this assay endpoint can be referred to as a primary readout, because the performed assay has only produced 1 assay endpoint. To generalize the intended target to other relatable targets, this assay endpoint is annotated to the ion channel intended target family, where the subfamily is ligand-gated ion channel. […]

Records with an inconclusive call do not appear. Calls of active or inactive are those of the source. How the source made its calls: active means hit-call score of the fitted dose curve at least 0.9, where 1 is the maximum; inconclusive means response in the unintended direction; inactive means score below 0.9.

human Serotonin, 5-Hydroxytryptamine Receptor 3 (5HT3), HTR3A (gene 3359), sequence (P46098 whole entry, looked up): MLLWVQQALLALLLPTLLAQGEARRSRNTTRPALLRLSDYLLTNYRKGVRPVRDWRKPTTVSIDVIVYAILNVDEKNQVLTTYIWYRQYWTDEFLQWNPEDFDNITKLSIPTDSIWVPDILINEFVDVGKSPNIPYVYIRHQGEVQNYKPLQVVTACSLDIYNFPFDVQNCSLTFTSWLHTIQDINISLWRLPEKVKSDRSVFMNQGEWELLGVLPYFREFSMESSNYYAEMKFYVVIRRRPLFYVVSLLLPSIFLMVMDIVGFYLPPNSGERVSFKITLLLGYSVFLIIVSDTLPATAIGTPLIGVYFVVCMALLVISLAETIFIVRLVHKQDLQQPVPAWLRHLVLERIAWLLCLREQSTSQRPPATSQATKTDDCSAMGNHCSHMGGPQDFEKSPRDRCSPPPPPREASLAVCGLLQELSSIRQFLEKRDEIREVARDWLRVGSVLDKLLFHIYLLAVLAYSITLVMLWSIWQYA
bovine Gamma-Aminobutyric Acid Type A Receptor BDZ, alpha 5 site (GABARa5), GABRA5 (gene 523515), sequence (Q08E50 whole entry, looked up): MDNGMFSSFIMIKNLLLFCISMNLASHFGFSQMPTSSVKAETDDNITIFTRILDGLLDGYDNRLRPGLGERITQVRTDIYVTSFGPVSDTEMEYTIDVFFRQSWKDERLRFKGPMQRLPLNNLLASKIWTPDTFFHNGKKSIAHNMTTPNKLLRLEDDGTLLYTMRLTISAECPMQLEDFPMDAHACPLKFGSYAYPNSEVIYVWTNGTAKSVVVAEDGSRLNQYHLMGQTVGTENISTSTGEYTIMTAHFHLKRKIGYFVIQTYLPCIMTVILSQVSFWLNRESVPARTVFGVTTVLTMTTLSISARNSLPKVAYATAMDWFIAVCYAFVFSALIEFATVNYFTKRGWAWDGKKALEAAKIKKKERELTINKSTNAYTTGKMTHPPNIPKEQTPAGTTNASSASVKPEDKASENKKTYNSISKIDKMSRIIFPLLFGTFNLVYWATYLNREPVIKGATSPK
rat Gamma-Aminobutyric Acid Type A Receptor, Non-Selective (GABAR-NonSelective), Gabra1 (gene 29705), sequence (P62813 whole entry, looked up): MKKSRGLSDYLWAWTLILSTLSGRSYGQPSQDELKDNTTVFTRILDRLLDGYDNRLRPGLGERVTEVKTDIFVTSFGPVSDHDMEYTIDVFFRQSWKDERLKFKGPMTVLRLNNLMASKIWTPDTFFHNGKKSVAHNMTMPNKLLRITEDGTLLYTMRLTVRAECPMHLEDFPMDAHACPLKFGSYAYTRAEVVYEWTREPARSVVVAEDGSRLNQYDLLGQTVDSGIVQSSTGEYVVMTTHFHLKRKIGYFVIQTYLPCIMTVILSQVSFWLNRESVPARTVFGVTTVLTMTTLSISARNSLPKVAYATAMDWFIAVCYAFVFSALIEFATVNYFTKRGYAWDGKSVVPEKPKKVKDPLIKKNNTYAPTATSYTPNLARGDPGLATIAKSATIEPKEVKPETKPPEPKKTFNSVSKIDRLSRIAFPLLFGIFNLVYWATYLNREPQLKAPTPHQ

`O=C(OCCOCCOC(=O)c1ccccc1)c1ccccc1`: the outcome in experiment [1] was inactive.

As to `CCCCCCCC(=O)O`, the outcome in experiment [1] and in experiment [2] was inactive.

`NC(=O)N(O)[C@@H]1C=C[C@H](Oc2cccc(Oc3ccc(F)cc3)c2)C1`: the result in experiment [2] was inactive.

As for `CCN(CC)CCNc1ccc(CNC=O)c2sc3ccc(OC)cc3c(=O)c12`, in experiment [3], the compound was called inactive.

As to `CCCCCCCCCCCCc1ccccc1S(=O)(=O)O`, the AC50 in experiment [4] is 20.1 µM (active).

On to `Cc1cc(C)c(O)c(C)c1`, for which, in experiment [4], the call was inactive.

Usually AC50 stands for the concentration giving half of the maximal activity seen.
